# Experimental data from PMC4336329 (PLoS ONE, 2015).
# In all, about 310,000 compounds went through this assay and about 14,000 (4.5%) showed an effect of 50% or more. The effect is printed as a negative number. The sample as a whole holds a higher share of strong results than the screen did.
# Target: human ether-à-go-go-related gene (hERG) potassium channel (human, UniProt Q12809)
# Test: primary screen, population patch clamp on CHO cells stably expressing hERG; higher = less effect of the substance
# 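Note: peak tail current of the secondary pulse compared with the same well before compound.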
# Sequence of human ether-à-go-go-related gene (hERG) potassium channel (Q12809 whole entry, looked up): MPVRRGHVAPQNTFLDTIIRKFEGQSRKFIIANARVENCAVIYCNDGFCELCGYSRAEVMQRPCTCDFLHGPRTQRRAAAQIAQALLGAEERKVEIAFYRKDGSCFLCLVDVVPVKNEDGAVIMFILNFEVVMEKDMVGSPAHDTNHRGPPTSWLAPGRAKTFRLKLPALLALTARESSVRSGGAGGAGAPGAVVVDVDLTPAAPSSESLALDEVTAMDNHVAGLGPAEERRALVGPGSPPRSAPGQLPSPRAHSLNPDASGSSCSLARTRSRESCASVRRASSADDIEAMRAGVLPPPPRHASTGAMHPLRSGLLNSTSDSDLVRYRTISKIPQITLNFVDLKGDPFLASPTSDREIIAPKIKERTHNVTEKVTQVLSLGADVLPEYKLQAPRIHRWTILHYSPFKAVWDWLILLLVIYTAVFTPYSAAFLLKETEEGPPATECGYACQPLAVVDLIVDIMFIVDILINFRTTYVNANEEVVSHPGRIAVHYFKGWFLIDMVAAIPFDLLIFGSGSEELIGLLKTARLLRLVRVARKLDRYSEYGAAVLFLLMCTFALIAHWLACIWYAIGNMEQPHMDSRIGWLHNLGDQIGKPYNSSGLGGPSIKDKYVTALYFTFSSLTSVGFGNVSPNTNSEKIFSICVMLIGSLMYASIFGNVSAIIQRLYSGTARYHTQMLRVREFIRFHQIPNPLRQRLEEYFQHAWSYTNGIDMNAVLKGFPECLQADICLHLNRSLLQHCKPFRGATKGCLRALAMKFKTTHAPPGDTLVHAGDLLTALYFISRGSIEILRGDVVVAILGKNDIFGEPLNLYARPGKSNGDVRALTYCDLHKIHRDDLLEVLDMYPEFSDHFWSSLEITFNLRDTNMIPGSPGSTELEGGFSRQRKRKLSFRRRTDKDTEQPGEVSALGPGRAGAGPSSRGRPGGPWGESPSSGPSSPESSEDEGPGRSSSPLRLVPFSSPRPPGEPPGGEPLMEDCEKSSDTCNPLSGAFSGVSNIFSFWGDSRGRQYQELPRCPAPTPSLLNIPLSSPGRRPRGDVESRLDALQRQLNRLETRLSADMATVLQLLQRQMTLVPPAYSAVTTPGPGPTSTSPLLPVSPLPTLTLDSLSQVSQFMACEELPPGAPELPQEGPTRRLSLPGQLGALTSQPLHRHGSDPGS
row,Structure (SMILES),"hERG current change (%, negative = inhibition) at 10uM [%]"
1,Cc1c(C(=O)OC(C)CCN(C)C)oc2ccccc12.Cl (stereo not shown),-42.8
2,Cn1c2ccccc2c(=O)c2c(=O)n(C3CCCCC3)c(-c3ccco3)nc21,-53.9
3,O=C(Nc1ccccc1)OCc1cn(-c2ccc(Cl)cc2)nn1,22.3
4,O=C(CCc1ccc(S(=O)(=O)N2CCCCC2)cc1)c1nnc(-c2ccccc2)o1,-12.7
5,COC(=O)CNc1nc(Cl)nc(Nc2ccc(C)cc2)n1,18.3
6,C=CCn1c(SCC(=O)NCc2ccco2)nc2sc(C)c(C)c2c1=O,3.62
7,O=C1CC(N2CCN(c3ccc(F)cc3)CC2)C(=O)N1Cc1ccccc1 (stereo not shown),-17.6
8,COCCNC(=O)c1cc(S(=O)(=O)N2CCCCC2)ccc1N1CCOCC1,1.23
9,COc1ccc2c(c1)C(NS(=O)(=O)OCC(Cl)(Cl)Cl)CCC2 (stereo not shown),-0.647
10,CCOC(=O)N1CCN(C(=O)COc2ccc([N+](=O)[O-])cc2)CC1,-43
11,O=C(CNC(=S)N(CCCN1CCOCC1)Cc1cccs1)N1CCCCCC1,-41.4
12,O=C(Cn1c(=O)n(Cc2ccco2)c(=O)c2c3c(sc21)CCCCC3)Nc1ccccc1,6.54
13,Clc1ccc(-c2cn(-c3ccccc3)c3[n+]2CCS3)cc1.[Br-],-59.4
14,Cc1ccccc1-c1nc(CN2CCC(C(=O)NC3CCN(Cc4ccccc4)CC3)CC2)c(C)o1,-43
15,Cc1nonc1NC(=O)CSc1nnc(-c2ccoc2C)n1C,4.89
16,O=C(Nc1ccc(F)cc1)N1CCN(CCc2ccccc2)CC1,-52.3
17,O=C(Nc1ccccc1)c1ccc(CN2CCC(Cc3ccccc3)CC2)cc1,14.7
18,N#Cc1ccsc1NC(=O)COc1ccc(-c2nnco2)cc1,1.95
19,O=C(Nc1ccc(-n2cccn2)cc1)C1CCN(Cc2ccccn2)CC1,-16.7
20,COc1ccc(OC)c(-c2nn(-c3ccccc3)cc2C(=O)NCC2CCCO2)c1 (stereo not shown),2.13
21,CCn1cc(C(=O)NCc2ccccc2)c(=O)c2cc(F)c(N3CCN(C(=O)c4ccco4)CC3)cc21,-39.6
22,Cc1ccc(C(=O)Nc2cccc(S(=O)(=O)N3CCOCC3)c2)cc1[N+](=O)[O-],24.5

row,Structure (SMILES),"hERG current change (%, negative = inhibition) at 10uM [%]"
1,C/C(=N/NC(=O)CNS(=O)(=O)c1ccc(C)cc1)c1cccc([N+](=O)[O-])c1,14.5
2,CC(=O)Nc1ccc(S(=O)(=O)NCc2ccc(C(=O)NCCCN3CCC(C)CC3)cc2)cc1,19.7
3,O=C(O)c1ccc2c(c1)C1C=CCC1C(c1cc3c(cc1Br)OCO3)N2 (stereo not shown),21.2
4,COc1cccc(CNC(=O)CCC2CCCN(C/C=C/c3ccccc3OC)C2)c1 (stereo not shown),-68.5
5,CCOc1cc(NC(=O)c2ccco2)c(OCC)cc1NC(=O)COc1ccccc1C,26.4
6,O=C(Nc1cccc(C(F)(F)F)c1)c1cccnc1N1CCCC1,13.2
7,Cc1cccc(C(=O)N2CCN(c3ncnc4c3cnn4-c3ccccc3)CC2)c1,-19.4
8,CCS(=O)(=O)NCc1csc(-c2ccccc2)n1,18
9,Cc1ccc(CNc2ncc(-c3ccc4c(c3)OCO4)n2C)cc1.O=C(O)C(=O)O,-59
10,CCOC(=O)C1CCN(C/C=C/c2ccccc2[N+](=O)[O-])CC1,-70.2
11,CCc1nc(C)c(C(=O)N2CCCC(C(=O)Nc3cccc(-c4cccc(C)c4)c3)C2)o1 (stereo not shown),-42.5
12,CCCCNC(=O)c1cn(CC)c2ccc(S(=O)(=O)N3CCCC3)cc2c1=O,-38.1
13,CC1CCCC(NCC(O)COC(c2ccc(F)cc2)c2ccc(F)cc2)C1C (stereo not shown),-71.6
14,COc1ccc(C(=O)Nc2ccnn2C2CCN(Cc3cn(C)nc3C)CC2)cc1,17.1
15,COc1ccc(N2CCN(C(=O)CCS(=O)(=O)c3ccc(OC)cc3)CC2)cc1,-19.3
16,O=C(C1CC(=O)N(c2ccc(F)cc2)C1)N1CCCCCC1 (stereo not shown),-6.27
17,CCOC(=O)c1ncn2c1[C@@H]1CCNC1C(=O)c1cc(OC)ccc1-2 (stereo partly shown),-68.4
18,COc1cccc(C=O)c1OCCN1C(=O)c2ccccc2C1=O,4
19,CCn1cc(CCC(=O)NCc2cccc(OC)c2OC)c2ccccc21,8.51
20,COC1=CC=C2[C@H]3Cc4ccc(OC)c5c4[C@@]2(CCN3C)[C@H]1O5.Cl,10.3
21,CC(C)CC(=O)C(=O)[O-].[Na+],-0.864
